BaF3 parental = parental Ba/F3 viability inhibition as JAK2V617F counter-screen. CellTiter-Glo ATP luminescence. inhibition, % at 5.6 µM. actives 1.1% (n = 220,000);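 active means inhibition above a per-campaign cutoff, the mean inhibition of all tested compounds plus 3 SD, cut at about 27% in these data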;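 further: 0% = DMSO wells and 100% = JAK Inhibitor I control wells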
aSyn UTR inh = MLPCN primary screen, SNCA 5' untranslated region; alpha-synuclein 5'UTR reporter, inhibitor activity; inhibition, % (tested at 7.5 µM); actives 0.82% (n = 300,000); AID 1813; in the data active means inhibition above about 60%;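 further: H4 neuroglioblastoma cells stably carrying SNCA 5'UTR luciferase fusion; 0% = DMSO wells and 100% = positive control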
IEC-6 cytotox = kills IEC-6 intestinal cells in KLF5 counter-screen. actives 0.78% (n = 290,000). IEC-6 cytotoxicity, luminescence viability. inhibition, % at 5 µM; in the data active means inhibition above about 22%;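 further: 0% = plate median of test compound wells and 100% = cytotoxic reference compound wells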
KLF5 inh = suppresses KLF5 promoter-driven expression; actives 0.23% (n = 290,000); DLD-1 KLF5 promoter-luciferase reporter, luminescence; inhibition, % at 5 µM;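 active means inhibition above a per-plate limit of that plate's mean compound inhibition plus 3 SD, cut at about 60% in these data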;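 further: 0% = DMSO wells and 100% = LY294002 at 200 µM; higher means less KLF5 promoter-driven luciferase light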
Ba/F3 V617F tox = reduce viability of Ba/F3 cells dependent on JAK2V617F; Ba/F3 EpoR-JAK2V617F viability, ATP luminescence; inhibition, % at 5.6 µM; actives 1.1% (n = 220,000); AID 1446;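 active means inhibition above the campaign mean plus 3 SD over all tested compounds, cut at about 24% in these data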;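 further: cytokine-independent growth of Ba/F3 cells driven by EpoR plus mutant JAK2; 0% = DMSO-treated cells and 100% = JAK inhibitor I control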
APP 5UTR inh = APP translation inhibition; SH-SY5Y APP 5'UTR-luciferase reporter, luminescence; inhibition, % at 2 µM; actives 0.82% (n = 190,000);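 active means inhibition above a set limit, derived from the sample mean plus 3 SD, cut at about 45% in these data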
* hit, by the source's call. This is a sample that favours compounds with a hit; in the whole collection about 2.1% have one here.

CCCCc1c(CCC)c(=N)c2ccccc2n1C was read as BaF3 parental 68*, aSyn UTR inh 5, IEC-6 cytotox 0, KLF5 inh -5, Ba/F3 V617F tox 76* and APP 5UTR inh 7.
Screening COc1ccc(N2CCN(C3CCCN(C(=O)C4=C(C)OCCO4)C3)CC2)cc1 (stereo unspecified) returned aSyn UTR inh 15, IEC-6 cytotox -4 and KLF5 inh -28.
`Cc1ccc2nc(NC(=O)CCCC(=O)O)sc2c1` gave BaF3 parental 2, aSyn UTR inh 102*, IEC-6 cytotox -3, KLF5 inh 9, Ba/F3 V617F tox 2 and APP 5UTR inh 60*.
COc1ccc(OCc2cccc(C(=O)O)c2)cc1 was read as aSyn UTR inh 128*.
CC1(C)Cc2c(sc(NC(=O)COc3ccc(Cl)cc3Cl)c2C(N)=O)C(C)(C)N1 was read as aSyn UTR inh 62*, IEC-6 cytotox 7 and KLF5 inh -14.
For Cc1cnc(NC(=O)COc2ccccc2Cl)s1 the results were BaF3 parental 4, aSyn UTR inh 82*, IEC-6 cytotox 5, KLF5 inh -29, Ba/F3 V617F tox 0 and APP 5UTR inh -100.
`CCOc1ccc(OCCSc2nc3ccccc3[nH]2)cc1` gave BaF3 parental 6, aSyn UTR inh -7, IEC-6 cytotox 2, KLF5 inh -33, Ba/F3 V617F tox 1 and APP 5UTR inh -3.
`CCCCCCc1cc2cc(C(=O)Nc3cccc(OC)c3)c(=O)oc2cc1O` gave BaF3 parental 3, aSyn UTR inh 63*, IEC-6 cytotox 2, KLF5 inh 5, Ba/F3 V617F tox -1 and APP 5UTR inh -7.
c1ccc(CN2CCC(Nc3nc(-c4ccccc4)nc4ccccc34)CC2)cc1 was read as BaF3 parental 4, aSyn UTR inh 72*, IEC-6 cytotox 0, KLF5 inh -14, Ba/F3 V617F tox -2 and APP 5UTR inh 11.
Cc1cccc(N2CC(O)(c3cccs3)[N+]3=C2CCCC3)c1 (stereo unspecified) was read as BaF3 parental 36*, aSyn UTR inh 6, IEC-6 cytotox 11, KLF5 inh 11, Ba/F3 V617F tox 26* and APP 5UTR inh -9.
For CC(NC(=O)C1CCCN1S(=O)(=O)c1ccccc1)c1ccccc1 (stereo unspecified) the results were aSyn UTR inh -1, IEC-6 cytotox -2 and KLF5 inh -10.
COc1ccc(-c2noc(CCCC(=O)O)n2)cc1 was read as BaF3 parental 3, aSyn UTR inh 89*, IEC-6 cytotox 1, KLF5 inh 32, Ba/F3 V617F tox -3 and APP 5UTR inh 56*.
Screening CC(=O)c1cn(CC(=O)Nc2ccc(C)cc2C)c2ccccc12 returned BaF3 parental 39*, aSyn UTR inh 10, IEC-6 cytotox 2, KLF5 inh 9, Ba/F3 V617F tox 25* and APP 5UTR inh 14.
`O=C(COc1cc(F)ccc1[N+](=O)[O-])NCCCc1ccccc1` gave BaF3 parental 8, aSyn UTR inh 7, IEC-6 cytotox 4, KLF5 inh -28, Ba/F3 V617F tox 4 and APP 5UTR inh 6.
For CCN1C(=O)CC(NC2CCN(C(=O)c3ccc(F)cc3)CC2)C1=O (stereo unspecified) the results were aSyn UTR inh 10, IEC-6 cytotox -1 and KLF5 inh -12.
Screening COc1ccc(N/C=C2\CCc3ccccc3C2=O)cc1 returned BaF3 parental 8, aSyn UTR inh 94*, IEC-6 cytotox 1, KLF5 inh -30, Ba/F3 V617F tox 4 and APP 5UTR inh -156.
`CC(C)(C)n1cnnc1Sc1ncccc1[N+](=O)[O-]` gave BaF3 parental -5, aSyn UTR inh -10, IEC-6 cytotox -4, KLF5 inh -27 and Ba/F3 V617F tox -4.
CCc1c(C)c(C#N)c2nc3ccccc3n2c1-n1nc(C)cc1C was read as BaF3 parental 0, aSyn UTR inh -11, IEC-6 cytotox 1, KLF5 inh 4, Ba/F3 V617F tox -2 and APP 5UTR inh -20.
Screening c1ccc(-c2ccc(C3=Nn4c(nnc4-c4cccs4)SC3)cc2)cc1 returned BaF3 parental 2, aSyn UTR inh 28, IEC-6 cytotox 8, KLF5 inh 10 and Ba/F3 V617F tox -1.
Screening CCCC(=O)N1CCN(c2ccc(NC(=O)c3ccc([N+](=O)[O-])o3)cc2Cl)CC1 returned BaF3 parental 82*, aSyn UTR inh -118, IEC-6 cytotox 0, KLF5 inh -41, Ba/F3 V617F tox 94* and APP 5UTR inh 98*.
Screening C/C(=N\NC(=O)c1cccc(Br)c1)c1ccccn1 returned aSyn UTR inh 108*, IEC-6 cytotox 12 and KLF5 inh 39.
Screening CCCCOc1ccc(/C=C/C(=O)Nc2ccc([N+](=O)[O-])cc2C)cc1 returned BaF3 parental 4, aSyn UTR inh -11, IEC-6 cytotox 0, KLF5 inh -24, Ba/F3 V617F tox 1 and APP 5UTR inh -8.
For CCOC(=O)N/N=C/c1cn(Cc2ccc(Cl)cc2)c2ccccc12 the results were BaF3 parental 9, aSyn UTR inh 70*, IEC-6 cytotox -4, KLF5 inh -17, Ba/F3 V617F tox 3 and APP 5UTR inh 21.
`C/C(=N\Nc1nc(-c2ccccn2)nc2ccccc12)c1ccc(F)cc1` gave BaF3 parental 0, aSyn UTR inh 75*, IEC-6 cytotox 3, KLF5 inh 7 and Ba/F3 V617F tox 0.
Screening CCOC(=O)C(C)/C(C)=N/NC(=O)c1cc2ccccc2cc1O (stereo unspecified) returned BaF3 parental 5, aSyn UTR inh 62*, IEC-6 cytotox 0, KLF5 inh -3, Ba/F3 V617F tox 2 and APP 5UTR inh -20.
O=C(c1ccc(Br)o1)N1CCN(Cc2ccccc2Cl)CC1 was read as aSyn UTR inh 6, IEC-6 cytotox 6 and KLF5 inh -38.
`COc1ccccc1/C=N/Nc1nncc2ccccc12` gave BaF3 parental 4, aSyn UTR inh -132, IEC-6 cytotox 6, KLF5 inh -57, Ba/F3 V617F tox -2 and APP 5UTR inh -36.
Screening Cc1ccc(C(=O)CN2C(=O)c3ccccc3S2(=O)=O)cc1 returned BaF3 parental -1, aSyn UTR inh 109*, IEC-6 cytotox -2, KLF5 inh 57 and Ba/F3 V617F tox -4.
For CCOc1ccccc1NC(=O)CSc1nnc(CCC(=O)Nc2ccccc2F)n1C the results were aSyn UTR inh 2, IEC-6 cytotox -5 and KLF5 inh -8.
Cc1ccc(S(=O)(=O)Nc2ccc3c(c2)c2c(n3S(=O)(=O)c3ccc(C)cc3)CCCC2=O)cc1 was read as BaF3 parental 8, aSyn UTR inh 12, IEC-6 cytotox 2, KLF5 inh -24, Ba/F3 V617F tox 3 and APP 5UTR inh -7.
CCO/N=C/c1ccc(OC)c(Oc2nc(OC)cc(OC)n2)c1 was read as BaF3 parental 3, aSyn UTR inh 10, IEC-6 cytotox -6, KLF5 inh -20, Ba/F3 V617F tox -4 and APP 5UTR inh -36.

Screening data: PubChem, several laboratories
